Data taken from PubChem BioAssay (NCI).
Compounds without any hit were thinned out: in the full panel of roughly 83,000, 20% have a hit.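 Single-concentration screen, 48 h exposure, 96-well plates. Endpoint: percent growth. Below 10 = active.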 Unmarked numbers belong to inactive results. Activity calls are given as the source filed them.

Columns and labels:
Test in all cases: NCI-60 one-dose screen, 48 h (100 = growth as untreated, 0 = no growth, -100 = all killed)
Conditions in all cases: 10 µM unless noted
[1] = test system: SR leukemia
[2] = test system: RPMI-8226 leukemia
[3] = test system: OVCAR-8 ovarian
[4] = test system: OVCAR-5 ovarian
[5] = test system: OVCAR-4 ovarian
[6] = test system: SK-OV-3 ovarian
[7] = test system: IGROV1 ovarian
[8] = test system: OVCAR-3 ovarian
[9] = test system: HS 578T breast
[10] = test system: NCI/ADR-RES ovarian
[11] = test system: T-47D breast
[12] = test system: BT-549 breast
[13] = test system: MDA-MB-435 melanoma
[14] = test system: SW-620 colon
[15] = test system: MCF7 breast
[16] = test system: HCT-116 colon
[17] = test system: HCC-2998 colon
[18] = test system: KM12 colon
[19] = test system: MDA-MB-468 breast

| Compound | growth [1] | growth [2] | growth [3] | growth [4] | growth [5] | growth [6] | growth [7] | growth [8] | growth [9] | growth [10] | growth [11] | growth [12] | growth [13] | growth [14] | growth [15] | growth [16] | growth [17] | growth [18] | growth [19] |
| --- | --- | --- | --- | --- | --- | --- | --- | --- | --- | --- | --- | --- | --- | --- | --- | --- | --- | --- | --- |
| O=C(N=Nc1c(O)[nH]c2ccc(Br)cc12)c1ccc2nc(-c3ccc(Cl)cc3)[nH]c2c1 | 15.1% | 58.6% | -25.9% (active) | 10.6% | -28% (active) | 24.3% | -49.4% (active) | -4.77% (active) | -1.71% (active) | 92.4% | -30.7% (active) | 7.28% (active) | -62.4% (active) | -37.2% (active) | -22.9% (active) | 8.39% (active) | -66.8% (active) | 22.4% | -87.7% (active) |
| COc1ccc2[nH]c(O)c(N=Nc3nc(-c4ccc(Br)cc4)cs3)c2c1 | 19.3% | 16.3% | -23.7% (active) | 31.4% | -69.6% (active) | -35.3% (active) | 30.6% | -71.3% (active) | 29.3% | -24.6% (active) | -27.2% (active) | 35% | 50.3% | 4.99% (active) | -16.4% (active) | -63.1% (active) | 51.4% | 55.6% | -7.45% (active) |
| O=C(NN1C(=O)/C(=C/C=C/c2ccc([N+](=O)[O-])o2)SC1=S)c1ccc([N+](=O)[O-])cc1 | -5.7% (active) | -30.6% (active) | -75.5% (active) | -100% (active) | -99% (active) | -100% (active) | -96.4% (active) | -97.1% (active) | -27.3% (active) | -44% (active) | -60.9% (active) | -93.2% (active) | -86.9% (active) | -77.7% (active) | -61.4% (active) | -76.3% (active) | -94.8% (active) | -94.9% (active) | -79.3% (active) |
| Nc1nn2c(-c3cc4cc(Br)ccc4oc3=O)ccnc2c1N=Nc1ccc(Br)cc1 | 29.7% | 86.3% | 14.5% | 11.8% | 12.8% | 22.4% | -16.1% (active) | 5.27% (active) | 28.3% | 14.1% | 29.2% | 40.7% | 69.5% | 43.2% | 39.5% | 16.2% | 39.2% | 51.7% | 39% |
| CN1C(=O)/C(=C/c2ccco2)S/C1=N/c1nccs1 | 89.5% | 115% | 104% | 110% | 97.8% | 106% | 106% | 114% | 111% | 101% | 65.9% | 112% | 107% | 106% | 33.7% | 95.2% | 107% | 98% | -13.2% (active) |
| Cc1ccc(C(=O)Nc2cc(-n3ccnc3C)cc(C(F)(F)F)c2)cc1C#Cc1cnc2cccnn12 | -17.9% (active) | -14.8% (active) | 18.5% | 7.14% (active) | 15.6% | -0.287% (active) | 4.66% (active) | 37.8% | -25.9% (active) | 4.26% (active) | 0.344% (active) | -22.7% (active) | 3.5% (active) | 12.6% | 0.633% (active) | -41.3% (active) | -48.7% (active) | 3.67% (active) | -20.6% (active) |
| O=C(Nc1nc2ccc([N+](=O)[O-])cc2s1)Nc1ccccc1F | 15.1% | -19.2% (active) | 15.1% | 15.5% | 16.6% | -14.2% (active) | 21.7% | 24.6% | 0.171% (active) | 7.3% (active) | -5.6% (active) | -13.8% (active) | 12.7% | 16.6% | -0.503% (active) | 3.1% (active) | 23.8% | 13.6% | -15.4% (active) |
| COc1c(B(O)O)cccc1-c1nc2ccc3cn[nH]c3c2c2c1CCCC2 | 71.8% | 45.8% | 48.4% | 76.1% | 77.3% | 25.3% | 57.9% | 57% | -17.9% (active) | 65.2% | 70.6% | 30.7% | 84.2% | 53.6% | 60.5% | 28.8% | 86.9% | 62.3% | 10.5% |
| N#C/C(=C/c1ccc([N+](=O)[O-])cc1)c1nnc(NC(=O)c2ccc(-n3c(=O)[nH]c4ccccc4c3=O)cc2)s1 | 91.6% | 98.1% | 93.4% | 110% | 95.6% | 104% | 98.6% | 103% | 101% | 94.2% | 85.8% | 107% | 105% | 100% | 84.9% | 94.8% | 108% | 90.8% | 98.5% |
| CCCCCCCOc1ccc(S(=O)(=O)Nc2ccc(C)c(F)c2C(=O)O)cc1 | 98.7% | 54.9% | 97.1% | 107% | 90.1% | 104% | 109% | 99.9% | 87.8% | 94.4% | 93.9% | 103% | 102% | 100% | 86.6% | 95.5% | 117% | 97.1% | 72.8% |
| COc1c(B(O)O)cc(F)cc1-c1nc2ccc3[nH]ncc3c2c2c1COCC2 | 43.4% | 31.5% | 51.5% | 90.3% | 102% | 82.8% | 57.8% | 64.1% | 9.63% (active) | 93.9% | 62.6% | -7.9% (active) | 87.1% | 34.3% | 44.7% | 19.8% | 80.3% | 70.2% | 41.9% |
| COc1ccc(N=Nc2c(N)nn3c(-c4ccc(F)cc4)ccnc23)cc1 | 3.18% (active) | 95.5% | 73.1% | 80% | 26.1% | 113% | 99.9% | 79.6% | 107% | 74.3% | 61.1% | 96.4% | 56.2% | 44.5% | 55.4% | 71.4% | 108% | 86.2% | 44.2% |
| O=C(CSc1nc2ccccc2c(=O)[nH]1)Nc1ccccc1C(=O)O | 95.2% | 102% | 109% | 105% | 109% | 90.7% | 109% | 106% | 79.3% | 103% | 93.9% | 103% | 104% | 130% | 84.5% | 107% | 125% | 100% | 92.5% |
